Here are results for 51 molecules from PubChem BioAssay AID720580 (National Center for Advancing Translational Sciences (NCATS), 2013).

SMILES strings stand for the structures. Several values for one entry are separate records, joined by “and”; a condition that tells them apart may be missing. Identical values can stand only once. In all, about 330,000 compounds went through this assay and about 1,500 (0.45%) were called active. About 6% were inconclusive and are not listed. The call rests on the fitted dose curve; tested in A549 cells. Many of the other results were omitted from the sample, so actives are more common in it than they were. Where a structure was tested more than once in an assay, its records may differ in their call.
On the % scale 0 is the no-effect control and ±100 the full control effect; potency means the concentration at half of the fitted maximal effect.

The assay is described as follows: qHTS for Stage-Specific Inhibitors of Vaccinia Orthopoxvirus: Venus Reporter Primary qHTS. Further: nearly all actives have a fitted effect of over 30% in size. Conditions: Vaccinia virus Venus reporter expression, fluorescence; series mostly up to 36.5 µM; activity change, negative = inhibition: at the top concentration. In general terms: In qHTS, concentration-response curves come from the screen itself.
Consider `COc1cc2c(cc1OC)CN(CC(=O)Nc1ccc(F)cc1)CC2`, for which the “activity change, negative = inhibition” value is -9.04% (inactive).
For the molecule `CC(C)C1C(=O)N(Cc2cn(CCC3OCCO3)nn2)CCS(=O)(=O)N1Cc1ccc(-c2ccccc2C(F)(F)F)cc1` (stereo unspecified), the “activity change, negative = inhibition” value was -11.9% (inactive).
Turning to `O=[N+]([O-])c1ccc(F)cc1Oc1nc(-c2cccnc2)nc2ccccc12`, the Potency is 5.01 µM (active).
Regarding `C=CCC[C@H](Cc1ccc(F)cc1)C(=O)OC[C@@H](NC(=O)[C@@H](CC=C)CC(=O)N[C@H](CO)Cc1ccccc1)C(C)(C)C`, the Potency was 11.2 µM (active).
As for `CCOc1ccc(CCN2C(=S)N([C@@H](CC(C)C)CN3CCC[C@@H]3CN3C(=S)NC[C@@H]3Cc3ccc(O)cc3)C[C@@H]2CC(C)C)cc1`, the “activity change, negative = inhibition” value is -12.4% (inactive).
Still for that read-out and setting: the figure for `c1cncc(CNCCc2c[nH]c3ccccc23)c1` is -2.23% (inactive); for `Cn1c(Nc2cccc(Cl)c2)nc2ccccc21` it is -21.5% (inactive).
Regarding `COc1ccc(-c2ccc(C(=O)NCCN3CCOCC3)c3occc23)c(C)c1`, the “activity change, negative = inhibition” value was -23.2% (inactive).
For `CCOC(=O)[C@]12CCCC=C1N(CCC1=CCCCC1)C(=O)[C@H](CC(=O)N1CCCCC1)C2`, the “activity change, negative = inhibition” value was -21.2% (inactive).
Same read-out and setting: for `COc1cc(C#Cc2ccc3cc(CCCO)oc(=O)c3c2)cc(OC)c1` the value was -27.7% (inactive); for `COC(=O)c1ccc(NC(=O)CSc2nnc(C3CC3)n2C)cc1`, -11.9% (inactive); for `Brc1ccc2ncnc(NCc3cccnc3)c2c1`, -18.1% (inactive).
With `CC(C)(C)NC(=O)C(CCc1ccccc1)n1c(=O)c(-c2ccccc2)nc2ccccc21` (stereo unspecified), the “activity change, negative = inhibition” value was -12% (inactive).
In the case of `CN(C)CCNC(=O)Nc1cccc(Cl)c1Cl`, the “activity change, negative = inhibition” value is -9.74% (inactive).
As for `COc1cccc(NC(=O)C2(C)CCN2Cc2ccccc2Cl)c1` (stereo unspecified), the “activity change, negative = inhibition” value is -19.1% (inactive).
Regarding `Cc1cnc(NC(=O)CSc2nnc(-c3ccc(Cl)cc3Cl)n2N)s1`, the “activity change, negative = inhibition” value is -22.3% (inactive).
As for `c1ccc2c(c1)[I+]c1ccccc1-2`, the Potency result is “inactive and 10 µM (active)”.
Take `COc1ccc(C(C(=O)Nc2c(C)cccc2C)N2CCN(c3ccc(C)cc3)CC2)cc1` (stereo unspecified): the “activity change, negative = inhibition” value was -3.04% (inactive).
Still for that read-out and setting: for `CC1=C(C(=O)N(C(C)C)C(C)C)CC(CC(=O)NCCCCc2ccccc2)C(=O)N1CCC1=CCCCC1` (stereo unspecified) the value was -14.9% (inactive).
Still for that read-out and setting: for `O=C1CCN(Cc2ccc(-c3ccccc3)cc2)CCN1Cc1ccccn1` the value was -10.9% (inactive); for `C/C(=N\NC(=O)c1ccccc1F)c1ccccn1`, -13.5% (inactive).
On the same count and under the same terms, the figure for `O=S1(=O)CC(N2CCN(c3ccccn3)CC2)CN1Cc1ccc(F)cc1` (stereo unspecified) is -8.95% (inactive).
For `CCOc1ccc(/C=N\NC(=O)c2c(C)nc3cc(C)ccn23)cc1`, the “activity change, negative = inhibition” value was -16.5% (inactive).
On the same count and under the same terms, the figure for `Cc1ccc(-c2nc3c(C)cc(Br)cn3c2Cc2ccccc2)cc1` is -17% (inactive); for `CN(C)c1ccc(/C=N\Nc2ccc([N+](=O)[O-])cc2[N+](=O)[O-])cc1Cl` it is -16.2% (inactive).
Same read-out and setting: for `CN(CC(=O)O)C(=O)c1ccccc1` the value was -1.7% (inactive).
The same measure, in the same setting: the figure for `CSc1nc(Nc2ccc(F)cc2)cc(-c2ccccc2)n1` is -18.6% (inactive); for `CCCC[C@@H]1CN=C(N)N1CCc1cccc(F)c1` it is -11.5% (inactive).
For the molecule `O=c1c2ccccc2[nH]c(=S)n1-c1cccc(Cl)c1`, the “activity change, negative = inhibition” value is -16.2% (inactive).
On the same count and under the same terms, the figure for `O=C(Nc1ccc2c(c1)OCCO2)C(C1CC1)N1CCC(Cc2ccccc2)CC1` (stereo unspecified) is 1.13% (inactive); for `O=[N+]([O-])c1ccc(/C=C/c2ccc3cccnc3c2)cc1` it is -27.2% (inactive); for `COc1ccc(-c2cc3nc(NCCOc4ccccc4)ccn3n2)cc1` it is -8.89% (inactive).
Turning to `CN[C@H]1C[C@H]2c3cc(Oc4ccccc4C)ccc3CCN2C(=O)[C@H]1[C@H](C)O`, the “activity change, negative = inhibition” value was -0.143% (inactive).
The same measure, in the same setting: for `CCCCCc1c(-c2ccc(OC)c(OC)c2)ncn1CCc1ccccc1OC` the value was -25.2% (inactive).
Take `SCc1nc2ccc(Cl)cc2[nH]1`: the “activity change, negative = inhibition” value was -13.3% (inactive).
On to `Cc1cccc(C)c1NC(=O)CN1CCN(c2ccc(F)cc2)CC1`, for which the “activity change, negative = inhibition” value is 9.83% (inactive).
Turning to `Nc1nc(SCc2ccc([N+](=O)[O-])cc2)c2ncn(C3OC(CO)C(O)C3O)c2n1` (stereo unspecified), the “activity change, negative = inhibition” value is -18.7% (inactive).
Regarding `CCCCc1c(-c2ccc(Cl)cc2)ncn1CCc1ccccc1OC`, the “activity change, negative = inhibition” value is -26.6% (inactive).
As to `CC(=O)c1ccc(-c2cnc3c(NC=O)cc(-c4cccc(NS(C)(=O)=O)c4)cn23)cc1`, the Potency was 11.2 µM (active).
As for `COc1ccc(CS(=O)/C(Cl)=C(/Cl)C(=O)Nc2ccc(OC)nc2)cc1` (stereo unspecified), the Potency is 5.62 µM (active).
In the case of `C#CCOCCOCCOCCNc1nc(N2CCN(C(=O)CCCCCCCCCCNC(=O)[C@H](CCCCN)n3cc(C)nn3)CC2)nc(N2CCN(C(=O)CCCCCCCCCCNC(=O)[C@H](CO)n3cc(CCCSC)nn3)CC2)n1`, the Potency was 7.94 µM (active).
For the molecule `CCCCn1c(N)c(N(CCOC)C(=O)c2cccc(OCc3ccccc3)c2)c(=O)[nH]c1=O`, the “activity change, negative = inhibition” value was -6.07% (inactive).
Still for that read-out and setting: for `S=C(c1ccccc1)N1CCCC1` the value was -10.5% (inactive).
As to `COc1cc(C=C(OC(C)=O)c2ccc3c(c2)OCO3)cc(OC)c1OC`, the “activity change, negative = inhibition” value is -4.33% (inactive).
As to `N#Cc1ccc(C(C(=O)NCc2ccccc2)n2c(=O)c(-c3ccco3)nc3ccccc32)cc1` (stereo unspecified), the “activity change, negative = inhibition” value is -0.43% (inactive).
Take `CN(C)CCNC(=O)c1ccc(Cl)c2cc3ccccc3nc12`: the Potency was 4.47 µM (active).
Turning to `CCCc1nc2sc3c(c2c(=O)n1NC(=O)CCCl)CCCC3`, the Potency was 7.94 µM (active).
Turning to `Cc1[nH]c(=O)c(C(=O)/C=C/c2ccccc2)c2c1CCCC2`, the Potency was 6.31 µM (active).
Consider `COC(=O)c1ccc(NC(=O)CSc2nnc(CNc3ccc(OC)cc3)n2C)cc1`, for which the Potency is 12.6 µM (active).
As to `O=S1(=O)CC(N2CCN(Cc3ccccc3F)CC2)CN1Cc1cn(Cc2ccccc2)nn1` (stereo unspecified), the “activity change, negative = inhibition” value is -1.01% (inactive).
Consider `CC(=O)Nc1ccc(-c2csc(NC=C3C(=O)OC(C)(C)OC3=O)n2)cc1`, for which the Potency is 4.47 µM (active).
